Rab9 prom act – qHTS Assay for Rab9 Promoter Activators; Huh7 Rab9 promoter-luciferase reporter, luminescence, 24 h; Potency, µM (titrated, usually from 9.22 µM), without a hit: top-dose activation, negative = inhibition, actives largely listed as activators; actives 2.8% (n = 320,000); note: % of control where 0% means no effect; nearly all actives have a fitted effect of over 60% in size
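Luciferase signal after 10 min detection reagent at ambient indicates Rab9 promoter upregulation; stably transfected Huh7 cells were treated 24 h with compound in DMSO at 37 °C, 5% CO2.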
FLuc counter – qHTS profiling assay for firefly luciferase inhibitor/activator using purifed enzyme and Km concentrations of substrates (counterscreen for miR-21 project) | Luciferin 4-monooxygenase (Photinus pyralis), P08659 | purified FLuc, Km substrates, luminescence inhibition | Potency, µM (highest dose often 57.5 µM), for the others: top-dose activity change, negative = inhibition, most hits filed as inhibitors | actives 6.9% (n = 360,000);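 note: plate controls were vehicle for no effect and reference inhibitor for full effect; nearly all actives have a fitted effect of over 55% in size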
Target sequence (P08659 whole entry, looked up): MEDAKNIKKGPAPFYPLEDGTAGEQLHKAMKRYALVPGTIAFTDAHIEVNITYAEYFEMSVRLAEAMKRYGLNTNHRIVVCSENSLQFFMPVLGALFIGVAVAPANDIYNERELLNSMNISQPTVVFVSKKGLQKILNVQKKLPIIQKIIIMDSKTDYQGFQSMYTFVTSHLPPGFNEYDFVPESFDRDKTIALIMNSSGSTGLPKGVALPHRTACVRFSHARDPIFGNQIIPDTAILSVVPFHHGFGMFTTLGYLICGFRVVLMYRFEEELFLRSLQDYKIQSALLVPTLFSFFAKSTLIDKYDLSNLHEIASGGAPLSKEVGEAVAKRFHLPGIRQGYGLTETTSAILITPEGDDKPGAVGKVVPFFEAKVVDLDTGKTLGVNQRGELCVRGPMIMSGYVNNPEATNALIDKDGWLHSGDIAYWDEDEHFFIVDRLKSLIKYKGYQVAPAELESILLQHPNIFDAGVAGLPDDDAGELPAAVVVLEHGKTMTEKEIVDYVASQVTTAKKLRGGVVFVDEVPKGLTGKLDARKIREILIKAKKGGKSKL
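Biochemical qHTS of compounds, final roughly 60 µM downward over six points, against 10 nM purified firefly luciferase using Km concentrations of substrates (10 uM D-luciferin, 10 uM ATP) in Tris acetate pH 7.5 buffer; luminescence output.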
NPC1 promoter act – qHTS Assay for NPC1 Promoter Activators; actives 2.4% (n = 320,000); Huh7 NPC1 promoter luciferase reporter, 24 h; Potency, µM (top dose mostly 9.22 µM), for the others: at the highest dose activation, hits mostly activators; AID 485313, 2010; note: % of control where 0% means no effect; nearly all actives have a fitted effect of over 60% in size
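Quantitative HTS used a cell-based reporter: Huh7 cells stably bearing the NPC1 promoter upstream of luciferase were treated with compounds for 24 h, and promoter activation was read as luminescence.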
uPA surface inh – qHTS for Inhibitors of Cell Surface uPA Generation; cell surface uPA generation assay, qHTS; Potency, µM (doses to about 38.3 µM), without a hit: at the top dose activity change, negative = inhibition, hits mostly inhibitors; actives 0.31% (n = 330,000); AID 540303, 2011; active = well fitted inhibition curve with a large enough effect; inconclusive = small, poorly fitted or top-dose-only effect; inactive = no such curve, though single readings can be large or run the other way; tested in mouse RAW 264.7 cells; note: % is set by controls: 0 for no effect and ±100 for the full control effect; nearly all actives have a fitted effect of over 55% in size
SMN2 splice enh – qHTS Assay for Enhancers of SMN2 Splice Variant Expression; HEK293 SMN2-luciferase splicing reporter, luminescence, 30-36 h; Potency, µM (titrated, usually from 46.1 µM), for the others: at the highest dose activity change, positive = activation, usual class: activators; actives 2.8% (n = 210,000); AID 1458, 2008; note: % of control where 0% means no effect; nearly all actives have a fitted effect of over 55% in size
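HEK293 cells carry an SMN2 […]–luciferase reporter in which exon 7 inclusion puts luciferase in frame. Cells were plated 10-12 h before compound addition, then incubated 30-36 h at 37C. ONE-Glo luminescence was read; sodium butyrate at 4.5 mM final served as control.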
ELG1 genotox – qHTS screen for small molecules that induce genotoxicity in human embryonic kidney (HEK293T) cells expressing luciferase-tagged ELG1. HEK293T ELG1-luciferase reporter, luminescence, 16 h. AID 504466, 2011. actives 1.3% (n = 330,000). Potency, µM (series often up to 46 µM), inactives show at the highest dose activity change, positive = activation, actives largely listed as activators; note: % of control where 0% means no effect; nearly all actives have a fitted effect of over 60% in size
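ELG1-luciferase HEK293T cells, 2,000/well; compound pinned in; 16 hr, 37 °C, 5% CO2; ONE-Glo, 30 min RT; luminescence on CCD imager.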
An asterisk follows results filed as active; ? = inconclusive; / = no result given; [ ] = another dose, or the depositor's remark. The list is not random: actives were taken first. Their share in the collection is about 7.3%. Unless noted, calls come from the whole dose curve; as a rule, active = well fitted curve in the direction sought with a large enough effect; inconclusive = small, poorly fitted or top-dose-only effect, or another doubt; inactive = no such curve, though single readings can be large; an effect the other way counts as inactive or inconclusive. Potency is the fitted concentration of half-maximal effect.

SMILES | Rab9 prom act | FLuc counter | NPC1 promoter act | uPA surface inh | SMN2 splice enh | ELG1 genotox
Cc1cc(C)c2nc(N3CCCC(C(=O)NCc4ccccc4F)C3)sc2c1 (stereo not given) | / | -1% | / | / | 15% | /
COc1cccc(-c2nnc(-c3ccco3)o2)c1 | 2.5µM* | 9.5µM* | 2.5µM* | -13% | 11µM* | ?
COc1ccc(CCNC(=O)c2coc(=O)c(Br)c2)cc1 | 9% | 0% | 9% | ? | / | 18µM*
Cc1ccc2nc(-c3ccc(NC(=S)NCC(C)(C)CN(C)C)cc3)sc2c1 | / | / | / | -22% | / | /
CCCCNC(=O)CSc1nc2ccsc2c(=O)n1CCCC(=O)NCCc1ccc(S(N)(=O)=O)cc1 | -2% | 2% | 3% | 1% | -14% | 0%
Cc1nc2nc(-c3cccs3)[nH]c2cc1Br | / | / | / | -5% | / | /
O=C(COC(=O)c1cccs1)NCCC1=CCCCC1 | 8% | 19µM* | -1% | -1% | ? | -1%
CN(C)/C=C(\C#N)C(=O)N/N=C/c1ccc(F)cc1 | 10% | 17µM* | 10% | -2% | 5% | 4%
CC1(C)CC(=O)C2=C(C1)N(CCN1CCOCC1)C1=C(C(=O)CC(C)(C)C1)C2c1ccc(Cl)c([N+](=O)[O-])c1 | -2% | -2% | -5% | -9% | -6% | -1%
COC(=O)[C@H]1O[C@@H](c2cc(OC)c(C)c(OC)c2OCc2ccccc2)[C@H](C)[C@@H]2O[C@]12C | / | / | / | / | 1% | /
S=C(Nc1ccc(N2CCOCC2)cc1)Nc1ccc2snnc2c1 | -8% | -3% | -2% | -4% | -49% | 3%
Cc1cc(C)cc(NC(=O)c2ccc(S(=O)(=O)C(F)F)cc2)c1 | 2% | 13µM* | 2% | -4% | 19% | 2%
COC(=O)C(C)N1C(=O)S/C(=C\c2cc(C)n(-c3ccccn3)c2C)C1=O (stereo not given) | 2µM* | 2.7µM* | 2µM* | -14% | -59% | 1.6µM*
COc1ccc2c3c(c(=O)oc2c1)C1O[C@](c2ccsc2)(Cc2ccccc21)O3 | 0%[1.84 µM] | -7%[11.5 µM] | -1%[1.84 µM] | / | / | /
CN1CCN(C(=O)c2ccc(CS(=O)(=O)c3c(Cl)cccc3Cl)o2)CC1 | 1% | 2% | -8% | 8% | 14% | 4%
COc1ccccc1CN1CCCC2(CCN(C(=O)c3cnccn3)CC2)C1 | / | / | / | / | -10% | /
COc1cccc(/C=N/NC(=O)c2cnn(-c3ccccc3)c2N)c1 | ? | 12µM* | ? | -16% | / | -2%
CNc1nnc(CSc2nc3ccccc3s2)s1 | ? | ? | 24% | -3% | ? | ?
O=C(N/N=C/c1cccc([N+](=O)[O-])c1)c1ccc2c(c1)OCCO2 | 2.2µM* | 1.3µM* | 3.5µM* | -4% | 22µM* | ?
Cc1ccc(CC(=O)Nc2ccc(Cl)cn2)cc1 | ? | ? | 20% | 5% | / | ?
O=C(Cn1c(-c2cccs2)cc2cc(Cl)ccc21)N1CCCCC1 | / | -12% | / | / | / | /
Cc1cc(C)cc(NC(=O)C2CCCN(C(=O)c3cnn(-c4ccccc4)c3-n3cccc3)C2)c1 (stereo not given) | / | -18% | / | / | -53% | /
NS(=O)(=O)c1ccc(NC(=O)CSc2nc3ccccc3nc2N2CCOCC2)cc1 | -1% | 0% | -5% | 8% | / | 1%
Cc1ccc(-c2cc(C(=O)Nc3cccnc3)[nH]n2)c(O)c1C | 4µM* | 3.4µM* | ? | 0% | / | 9.2µM*
O=c1c(C=NCCN2CCNCC2)c(-c2ccccc2)[nH]n1-c1ccc([N+](=O)[O-])cc1 | ? | ? | ? | / | / | 13%
SMILES | Rab9 prom act | FLuc counter | NPC1 promoter act | uPA surface inh | SMN2 splice enh | ELG1 genotox
c1ccc(CNc2ncnc3c2oc2ccccc23)nc1 | 24% | 19µM* | 1% | 1% | -11% | 12%
CCc1c(C(=O)Nc2ccc(OC)cc2)[nH]c(C)c1C(C)=O | 21% | ? | 14% | -11% | 22µM* | 3%
O=C(/C=C\Nc1ccccn1)c1ccccc1 | 0.35µM* | 0.67µM* | 0.63µM* | -5% | 2µM* | 0.52µM*
COc1ccc(C/C(O)=C(\C#N)c2nc3ccccc3s2)cc1 | -3%[1.84 µM] | ? | -4% | 14% | -45% | -8%
CC1CCc2nc3ccccc3c(C(=O)OCC(=O)N3CCc4ccccc43)c2C1 (stereo not given) | -1% | 4.8µM* | 0% | 7% | 2% | -11%
CC(C)(C)c1ccc(Cn2cnc(-c3ccc([N+](=O)[O-])cc3)c2)cc1 | ? | 19µM* | ? | ? | 27% | ?
COc1ccc(-c2cn3nc(N4CCC(C(=O)Nc5cc(Cl)ccc5OC)CC4)sc3n2)cc1 | / | -19% | / | / | / | /
CN1CCN(c2ncc3nc(-c4ccccc4)c(=O)n(Cc4ccc(F)cc4)c3n2)CC1 | / | / | / | / | 1% | /
Cc1ccc(-c2nc(NCc3ccco3)n(C(=O)c3ccco3)n2)cc1 | 3.5µM* | 3% | ? | 1% | / | ?
Cc1ccc2c(c1)COc1c3ccc(C(=O)O)cc3nn1-2 | ? | 1.3µM* | -22% | ? | / | -1%
COc1ccc(-c2nc(Cn3c(SCc4ccc(C)cc4)nc4cccnc43)c(C)o2)cc1OC | / | 6µM* | / | / | / | /
O=C(OCC(=O)c1c[nH]c2ccccc12)C1=COCCO1 | 3.5µM* | 15µM* | ? | 0% | ? | ?
COC(=O)c1ccc(NC(=S)NC2CC3CCC2C3)cc1 (stereo not given) | 23% | 21µM* | 23% | 2% | ? | 6%
COc1ccc(C2=NOC(CN3C(=O)c4ccccc4S3(=O)=O)C2)cc1 (stereo not given) | 0.89µM* | 2.1µM* | 1.3µM* | -2% | ? | ?
Cc1cc(-c2ccccc2)nc(N/N=C/c2ccccc2F)n1 | ? | 11µM* | ? | -9% | / | 3%
COc1ccccc1/C=N/NC(=O)c1cc2c(ccc3ccccc32)o1 | 3% | 19µM* | 1% | -12% | / | -5%
C[C@H]1Cc2c(-c3ccccc3)nc3c(c2CO1)CN(C(=O)Nc1cccc(C#N)c1)CC3 | / | / | / | / | -4%[9.22 µM] | /
Nc1[nH]nc2nc3ccccc3cc12 | 1% | -13% | 2% | -2% | 8% | 3%
CSCCC(NC(=O)c1ccc(C(C)(C)C)cc1)C(=O)OCC(=O)N1CCCC1=O (stereo not given) | -1% | 21µM* | -1% | -8% | / | 0%
O=C(/C=C/Nc1ccccc1F)c1ccc(Br)cc1 | 0.79µM* | 0.48µM* | 0.56µM* | -3% | 5µM* | 1µM*
Cc1cccc(Cn2c(COc3ccc(Cl)cc3)nc3ccccc32)c1 | / | ? | / | / | -10% | /
CC1CCCN(Cc2c(O)ccc3c(=O)c(-c4nc5ccccc5s4)c(N)oc23)C1 (stereo not given) | 5% | 6.7µM* | 9% | -8% | -15% | 5%
COc1ccc(S(=O)(=O)Cc2ccc(C(=O)N3CCN(c4cccc(C)c4C)CC3)o2)cc1 | -12% | -1% | -19% | ? | -51% | -44%
Clc1ccc(-c2csc(N3CCOCC3)n2)cc1 | 3.2µM* | 11µM* | ? | -2% | 18µM* | ?

Assay outcomes deposited in PubChem by National Center for Advancing Translational Sciences (NCATS).
